Only some compounds are listed: those with a hit (about 2.1% of all), similar ones and a draw of the others.
Myeloid diff MLP: promotes myeloid progenitor differentiation. 360,000 tested, 1% active. AID 624256. calls only at 10 µM. ER-HoxA9 myeloid progenitors, lysozyme-GFP differentiation, flow cytometry;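 active = normalized GFP-positive differentiation at or above the plate's own cutoff, the solvent-only control mean plus 3 SD; inconclusive = no clear call, values can overlap the other calls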;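 note: cells exposed to compound for four days before flow analysis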
TPT1 inhibitor: inhibitors of Candida albicans tRNA 2'-phosphotransferase TPT1. inhibition, % at 5 µM. 300,000 tested, 0.81% active. recombinant caTPT1, FP RNA substrate dephosphorylation;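 active = inhibition above the mean of all tested compounds plus 3 SD, set per screening campaign, cut at about 24% in these data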
HNF4A DNA FP: change in binding of human HNF4 alpha to DNA; activity change, % at 10 µM; HNF4a-FITC DNA binding, fluorescence polarization, 1 h; P41235; 360,000 tested, 0.3% active; in the data active = activity change above about 30%, passing the limit was not always enough
Target sequence (P41235 whole entry, looked up): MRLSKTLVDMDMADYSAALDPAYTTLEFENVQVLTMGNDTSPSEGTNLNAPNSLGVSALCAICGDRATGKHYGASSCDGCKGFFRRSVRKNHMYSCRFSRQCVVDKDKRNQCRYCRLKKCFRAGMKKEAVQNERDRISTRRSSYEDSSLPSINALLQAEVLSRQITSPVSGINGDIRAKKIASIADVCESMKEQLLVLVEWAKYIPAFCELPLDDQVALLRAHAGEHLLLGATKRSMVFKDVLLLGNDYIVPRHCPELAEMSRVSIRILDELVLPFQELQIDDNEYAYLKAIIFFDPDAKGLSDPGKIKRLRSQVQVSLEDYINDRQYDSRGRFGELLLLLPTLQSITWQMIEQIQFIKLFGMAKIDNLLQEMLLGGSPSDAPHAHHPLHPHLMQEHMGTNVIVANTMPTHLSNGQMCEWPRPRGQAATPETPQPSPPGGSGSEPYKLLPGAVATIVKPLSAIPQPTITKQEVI
Rpn11 inh: Rpn11 (human) deubiquitinase inhibition | O00487 | human 26S proteasome, Ub4-pepOG fluorescence polarization; 20S core pre-blocked with epoxomicin | inhibition, % at 20 µM | 360,000 tested, 0.59% active;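 active = inhibition at 20 µM, scaled to each plate's controls, above about 33%, limit read from the data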
Hits are given with their value; n = inactive; u = inconclusive; x = no result shown; + = active, no number.

SMILES	Myeloid diff MLP	TPT1 inhibitor	HNF4A DNA FP	Rpn11 inh
Cc1ccc2c(CC(=O)NCc3ccco3)coc2c1C	+	n	n	n
O=[N+]([O-])c1cc2c(cc1Br)CCN2	n	n	n	n
CC1(C)CC[C@]2(CO)[C@@H](O)C[C@]3(C)C(=CCC4[C@@]5(C)CC[C@H](O)C(C)(C)C5CC[C@]43C)[C@@H]2C1 (some centres not stated)	x	n	x	x
Cc1nn(CC(C)C)c(Cl)c1C(=O)N(C)CC(=O)Nc1c(Cl)cccc1Cl	+	n	n	n
O=C(c1ccco1)N(CCC(c1ccccc1)c1ccco1)Cc1ccc(F)cc1 (configuration not stated)	+	n	n	n
O=S(=O)(c1ccc(NC(=S)N/N=C/c2ccc(Oc3ccccc3)cc2)cc1)N1CCOCC1	n	n	n	n
O=C(COC(=O)c1ccccc1Br)NC1CCCC1	+	n	n	n
Cc1ccc(S(=O)(=O)Nc2cc(C(C)C)c(O)cc2C)cc1	+	n	n	n
COc1ccc(C2CC(C(F)(F)F)n3nc(CO)c(Cl)c3N2)cc1OC (configuration not stated)	n	n	n	n
CC(C)CCC(CCNCc1ccccn1)c1ccc2c(c1)OCO2 (configuration not stated)	+	n	n	n
COc1cccc2cc(C(=O)Nc3ccc(S(=O)(=O)NCC4CCCO4)cc3)c(=O)oc12 (configuration not stated)	n	n	n	n
CCOc1ccc(/C=C/C2=Cc3c(sc(NC(=O)CSc4n[nH]c(N)n4)c3C#N)C(C)(C)C2)cc1	n	57	42	x
Cc1cccc(OCCNC(=O)CCc2ccccc2)c1	n	n	n	n
CCOC(=O)C(NC(=O)N(C)C)(Nc1sc(C)c(CC)c1C#N)C(F)(F)F (configuration not stated)	n	n	n	n
Cc1ccc(-c2cc(-c3ccc(F)cc3)c(C#N)c(N)n2)o1	+	n	n	n
Cc1ccc(-c2cc(-c3ccc4c(c3)OCO4)c(C#N)c(N)n2)o1	n	n	n	n
O=C(NC1CCCc2ccccc21)C(Cc1ccccc1)NS(=O)(=O)c1cccs1 (configuration not stated)	n	n	n	n
Cc1ccc(-n2cc(CN3CCC(CO)(Cc4cccc(C(F)(F)F)c4)CC3)cn2)cc1	+	n	n	n
NNc1nc2c(-c3cccc(C(F)(F)F)c3)nnn2c2ccccc12	+	x	36	x
CCOC(=O)N1CCc2c(sc(NC(=O)c3ccc(S(=O)(=O)N4CCCC4)cc3)c2C#N)C1	n	n	n	50
CC(NC(=O)CNC(=O)C1O[C@@H]2OC(C)(C)O[C@@H]2[C@H]2OC(C)(C)O[C@@H]12)C(=O)O (some centres not stated)	n	n	n	n
Cc1sc(NC(=O)c2ccco2)c(C(c2cccnc2)N2CCN(c3ccc(F)cc3)CC2)c1C (configuration not stated)	+	n	n	n
CCOc1ccccc1NC(=O)NC1(C(=O)N2CCOCC2)CCCCC1	n	n	n	n
Cc1cccc(C(=O)NCCNc2nc3cc(C)c(C)cc3cc2C)c1	n	n	60	n
COc1cc(NS(=O)(=O)c2ccc(Br)cc2)c(OC)cc1NC(=O)c1ccco1	n	n	68	x
SMILES	Myeloid diff MLP	TPT1 inhibitor	HNF4A DNA FP	Rpn11 inh
COC(=O)C(C)(C)NC(=O)c1cccs1	n	n	n	n
CCc1ccc(/C=C/C(=O)C2C(=O)c3ccccc3C2=O)cc1	+	n	n	n
Cc1ccc(SCC(=O)O/N=C(\N)c2cccc([N+](=O)[O-])c2)cc1	n	n	n	n
CN1OC[C@@H]2CN(C(=O)CCc3ccccc3)[C@H](c3cccc(-c4ccccc4)c3)C[C@@H]21	n	x	n	n
CN1C(=O)[C@H]2[C@@H](c3ccc(C(F)(F)F)cc3)N[C@]3(CCCN(Cc4ccc(Cl)cc4)C3=O)[C@H]2C1=O	n	x	n	n
CC(C)COC(=O)N1CCCCC1c1cc(C(=O)Nc2ccc3c(c2)OCO3)no1 (configuration not stated)	n	x	n	n
O=C(NCc1cccc(F)c1)c1cccc2c1C(=O)c1ccc(N3CCCC3)cc1S2(=O)=O	n	x	n	n
CCCC(=O)Nc1ccc2c(c1)nc1n2CCN(C2CCCCC2)C1	u	n	n	n
COc1ccc(CC(=O)NNC2=Nc3cccc4cccc2c34)cc1OC	n	n	n	n
CC(=O)c1ccc(NC(=S)NCC(c2ccco2)N2CCCC2)cc1 (configuration not stated)	+	n	n	n
COc1cc(C)c(Cl)cc1S(=O)(=O)NC1CC(C)(C)NC(C)(C)C1	x	n	x	x
COCCn1c(=S)[nH]c2ccc(N(C)C)cc2c1=O	n	n	n	n
O=C(NCCO)/C(=C\c1ccc(Br)cc1)NC(=O)c1cccs1	n	n	n	n
Cc1cccc(N(C)C(=O)c2cc(S(=O)(=O)N3CCc4ccccc43)cn2C)c1	+	n	n	n
Cc1cc(C)c([N+](=O)[O-])cc1NCC(=O)N1CCN(c2ccccc2)CC1	+	n	n	n
CCNC(=O)C1(C)CCCN1C(=O)c1ccc2c(c1)OCO2 (configuration not stated)	n	x	n	n
O=C1CC(C(=O)Nc2ccccc2)C2(CCCC2)O1 (configuration not stated)	+	n	n	n
COc1ccccc1C(=O)OCC(=O)NC1CCCC1	+	n	n	n
C=C1C(=O)[C@]23C[C@H]1CCC2[C@]1(C)C(=O)CC[C@@](C)(C(=O)O)C1C[C@@H]3O (some centres not stated)	+	x	n	n
O=C(NCc1cc(C(F)(F)F)ccc1Cl)c1cccc2c1C(=O)c1ccc(N3CCCCC3)cc1S2(=O)=O	u	x	n	x
O=C(NCc1cccc(C(F)(F)F)c1)c1cccc2c1C(=O)c1ccc(N3CCC(Cc4ccccc4)CC3)cc1S2(=O)=O	+	x	n	n
CC(OC(=O)C1CC1)C(=O)Nc1ccc([N+](=O)[O-])cc1Cl (configuration not stated)	+	n	n	n
O=C(CN1CCN(Cc2ccccc2)CC1)Nc1cccc(Cl)c1Cl	n	x	n	n
CCOCCCNC(=O)COc1ccc(OC)cc1	n	n	n	n
CCCN1CCN(CCCNC(=O)c2ccc(CS(=O)c3ccc(OC)cc3)o2)CC1 (configuration not stated)	n	n	n	n
SMILES	Myeloid diff MLP	TPT1 inhibitor	HNF4A DNA FP	Rpn11 inh
Cc1ccc2nc(NCCNC(=O)c3ccccc3)c(C#N)cc2c1	+	n	n	n
CC(=O)Nc1sc2c(c1C#N)CC(C)(C)NC2(C)C	+	n	n	n
O=C(CCl)N1c2ccccc2Oc2ccc3ccccc3c21	+	x	n	n
CCN(CCO)c1ccc(Nc2cc(-c3ccc(-c4ccccc4)cc3)ncn2)cc1	n	x	n	n
COc1ccc(CCC(=O)OCc2csc(CC(=O)Nc3ccccc3C)n2)cc1	+	n	n	n
CCOC(=O)C1(C)C(=O)CC2c3nc4ccccc4cc3CN2C1=O (configuration not stated)	n	x	n	n
CC(C)N1CC2(CC(c3ccccc3F)=NO2)CN1C(=O)c1ccco1 (configuration not stated)	n	x	n	n
Cc1cccc2cc(C#N)c(NCCNS(=O)(=O)c3ccc4c(c3)OCCO4)nc12	+	n	n	n
C=CC(=O)Nc1cccc(Oc2ccnc(Nc3ccc(N4CCN(C)CC4)cc3)n2)c1	u	x	n	n

Screens as filed in PubChem.
